Most compounds without a hit are left out; they make up all but 3.1% or so of the library.
PLK1 PBD inh: qHTS for Inhibitors of PLK1-PDB (polo-like kinase 1 - polo-box domain): Primary Screen. Plk1 PBD binding of FITC phosphopeptide, fluorescence polarization. Serine/threonine-protein kinase PLK1 (Homo sapiens), P53350. AID 720504, 2013. Potency, µM, inactives show max response, negative = inhibition, hits mostly inhibitors. 2.8% of 360,000 active; further: potency means the concentration at half of the fitted maximal effect; series mostly up to about 57 µM; nearly all actives have a fitted effect of over 65% in size
Target sequence (P53350 whole entry, looked up, the tested form may be a part): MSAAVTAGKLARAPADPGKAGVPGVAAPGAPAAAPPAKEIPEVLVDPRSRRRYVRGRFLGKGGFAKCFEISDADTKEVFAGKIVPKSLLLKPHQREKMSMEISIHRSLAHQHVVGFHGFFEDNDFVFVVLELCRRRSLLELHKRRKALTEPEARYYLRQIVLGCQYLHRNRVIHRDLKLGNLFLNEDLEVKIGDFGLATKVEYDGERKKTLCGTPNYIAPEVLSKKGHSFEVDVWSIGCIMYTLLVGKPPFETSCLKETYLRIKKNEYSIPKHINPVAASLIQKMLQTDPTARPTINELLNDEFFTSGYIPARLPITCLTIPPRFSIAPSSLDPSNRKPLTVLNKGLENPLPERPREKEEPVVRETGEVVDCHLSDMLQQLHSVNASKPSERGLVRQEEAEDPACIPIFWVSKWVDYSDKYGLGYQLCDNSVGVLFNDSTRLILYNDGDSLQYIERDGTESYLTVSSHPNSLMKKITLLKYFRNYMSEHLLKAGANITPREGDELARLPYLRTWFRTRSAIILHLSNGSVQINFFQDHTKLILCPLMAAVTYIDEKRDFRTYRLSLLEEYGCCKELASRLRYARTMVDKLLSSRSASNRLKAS
VDR inh: Inhibitors of the vitamin D receptor (VDR): qHTS | Potency, µM, inactives show max response, negative = inhibition, hits mostly inhibitors | VDR-SRC2-3 peptide fluorescence polarization, 2 h | 0.93% of 400,000 active; further: potency means the concentration at half of the fitted maximal effect
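Reagent solutions, kept cold and dark, are dispensed first; compounds are then pinned in at 23 nl, plates briefly spun, and incubated 2 h at ambient temperature. Inhibition of VDR–SRC2-3 peptide binding is read by fluorescence polarization.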
GLS inhibitor: qHTS for Inhibitors of Glutaminase (GLS); Glutaminase kidney isoform, mitochondrial (Homo sapiens), O94925; Potency, µM (titrated, usually from 45.5 µM), for inactives: top-dose activity change, negative = inhibition, hits mostly inhibitors; AID 624170, 2012; GLS enzymatic activity, qHTS titration; 0.21% of 410,000 active; further: potency means the concentration at half of the fitted maximal effect
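Compounds were pin-transferred onto hKGA, after which L-glutamine (1 mM solution) and a detection mix of glutamate oxidase, HRP and Amplex Red were added. Initial and 30 min RT fluorescence reads were collected.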
PI4K2A block: qHTS for small molecular inhibitors of PI4K2A; Phosphatidylinositol 4-kinase type 2-alpha (Homo sapiens), Q9BTU6; activity change, negative = inhibition, % at 76.9 µM; 0.13% of 420,000 active; purified PI4K2A, ADP-Glo luminescence, 1 h; hits give low values; in the data active means activity change below about -50%; inconclusive means mostly about -30% to -49%;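 further: -100% = wells without enzyme as full effect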
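Compounds are screened against recombinant PI4K2A using PI as substrate and ATP, the latter dispensed at 300 microM. Reactions run one hour at ambient temperature before ADP-Glo detection; full inhibition defined by wells lacking enzyme.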
GCN5L2 inh: qHTS Assay for Inhibitors of GCN5L2; Histone acetyltransferase KAT2A (Homo sapiens), Q92830; GCN5L2 HAT assay, ThioGlo1 CoA-SH fluorescence; Potency, µM (top dose mostly 58.9 µM), without a hit: at the highest dose activity change, negative = inhibition, hits mostly inhibitors; 0.21% of 390,000 active; AID 504327, 2011; further: potency means the concentration at half of the fitted maximal effect
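Fluorescence readout, Ex340nm/Em540nm: ThioGlo1 (50uM final) reacts with free CoA thiol released as 20nM GCN5L2 acetylates H3(1-25) peptide (75uM) using acetyl-CoA (70uM). Compound and enzyme sat 15 min beforehand; 20 min room-temperature reaction.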
* hit, by the source's call; ? = inconclusive; / = no result given. Unless noted, the call rests on the fitted dose curve; in most records, active means well fitted curve in the direction sought with a large enough effect; inconclusive means small, poorly fitted or top-dose-only effect, or another doubt; inactive means no such curve, though single readings can be large; an effect the other way counts as inactive or inconclusive. Unless noted, on the % scale 0 is the no-effect control and ±100 the full control effect.

SMILES	PLK1 PBD inh	VDR inh	GLS inhibitor	PI4K2A block	GCN5L2 inh
Cc1nc(-c2ccc(C(=O)Nc3ccccc3F)cc2)cs1	-11%	-13%	13%	-60*	-7%
CCOc1cccc(C(=O)N(Cc2ccc(C)o2)C2CCS(=O)(=O)C2)c1 (centres undefined)	/	4%	-3%	2	-1%
CCc1nnc(NC(=O)CSc2sc3c(O)cc(=O)[nH]c3c2C#N)s1	30µM*	-2%	?	-6	?
Cc1ccc(/C=C/C(=O)Nc2ccc(S(=O)(=O)Nc3onc(C)c3C)cc2)cc1	38µM*	18%	0%	1	-5%
Cn1cc(S(=O)(=O)c2ccccc2)c(=O)c2cc(Cl)ccc21	27µM*	?	10%	1	3%
c1ccc2nc3c(nc2c1)c1ccccc1n3CCN1CCOCC1	-12%	7%	-2%	-2	1%
COc1cccc(C(=O)/C=C/c2ccc(SC)cc2)c1	-3%	?	9%	25	-8%
Cc1ccc(C(=O)N(C)[C@H]2C[C@H]3c4[nH]c5c(-c6ccc7c(c6)OCO7)cccc5c4CCN3C[C@H]2[C@H](C)O)cc1	/	/	/	6	/
CC(=O)Nc1ccc(SCCCC(=O)c2ccccc2)cc1	13µM*	-19%	3%	-6	-5%
CN(C)S(=O)(=O)c1ccc2nc(COCc3nc4ccc(S(=O)(=O)N(C)C)cc4[nH]3)[nH]c2c1	/	/	/	-3	/
Cc1csc(CNc2ncnc3ccc(-c4ccco4)cc23)c1	/	/	/	/	-10%
O=c1c(C(c2ccc(Br)cc2)c2c(O)nc3n(c2=O)CCS3)c(O)nc2n1CCS2	15µM*	?	14%	-2	0%
Cc1ccc(N=Cc2cccc(O)c2O)c(C)c1	/	20µM*	/	/	-20%
O=C(NC(=S)N(Cc1ccccc1)c1ccccn1)C1CC1	21µM*	-19%	8%	-5	2%
Cc1ccccc1S(=O)(=O)N1[C@@H](c2ccc(Cl)cc2)C(C(=O)O)=CC[C@H]1c1ccc(Cl)cc1	30µM*	?	34%	0	?
CCOC(=O)Cn1cc(CN2CCS(=O)(=O)N(Cc3ccccc3)C(C(=O)OC)C2)nn1 (centres undefined)	/	/	/	-4	/
CCOc1ccc(-n2c(SCC(=O)Nc3ccc(S(=O)(=O)Nc4cc(C)nc(C)n4)cc3)nnc2-c2ccco2)cc1	/	/	/	1	/
O=c1cc(-c2ccc(C3CCCCC3)cc2)[nH][nH]1	24µM*	-22%	-4%	-1	0%
O=[N+]([O-])c1ccccc1/C=N/Nc1nc(N2CCCC2)nc(N2CCCC2)n1	-4%	-13%	-4%	0	-18%
N#CC1=C2SCN(Cc3ccco3)CN2C(=O)CC1c1ccc(Cl)cc1 (centres undefined)	27µM*	?	-15%	-7	-17%
O=C(Nc1cc(S(=O)(=O)N2CCOCC2)ccc1N1CCCCC1)c1ccccc1	3%	-12%	23%	1	-6%
C=CCn1c(-c2ccccc2)n[nH]c1=S	8.4µM*	-10%	?	1	-3%
CCc1ccccc1NC(=O)CN(C)Cc1c(O)ccc2ccccc12	12µM*	?	-16%	3	-7%
C=CCSc1nc2c(c(=O)[nH]c(=O)n2C)n1C(C)C	27µM*	-30%	6%	-3	-3%
COc1ccc(-c2nnc3sc(-c4ccccn4)nn23)cc1	/	/	/	/	-6%
C[C@H](CO)N1C[C@H](C)[C@@H](CN(C)Cc2ccc(C(=O)O)cc2)Oc2c(NC(=O)Cc3ccccc3)cccc2C1=O	2%	7%	3%	3	-5%
Nc1cc(S(=O)(=O)O)cc2ccc(S(=O)(=O)O)cc12	-10%	5%	-16%	-10	/
Cc1ccc(-c2noc(CN(C3CCCCC3)S(=O)(=O)c3ccc(Cl)cc3)n2)cc1	/	21%	-1%	0	-13%

Screening results (PubChem)
